# Records with an inconclusive call do not appear. A number with no mark means an inactive call. Calls follow the shape of the dose curve; as a rule, active = well fitted inhibition curve with a large enough effect; inconclusive = small, poorly fitted or top-dose-only effect; inactive = no such curve, though single readings can be large or run the other way.
# Test: Primary qHTS for inhibitors of La Crosse Virus (LACV) - induced cell death in SH-SY5Y cells (AID 1508616);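 also: top concentration of the series differs between compounds; 0% = infected DMSO wells and 100% = uninfected DMSO wells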
# Conditions: SH-SY5Y LACV cytopathicity rescue, ATP luminescence, 6 d; series mostly up to 4.29 µM; activity change: at the top concentration
# Text: Assay Provider: Karin Peterson Ph.D.
# National Institute of Allergy and Infection Diseases, National Institute of Health
# La Crosse Virus (LACV) is a California serogroup mosquito-borne arbovirus, family Peribunyaviridae, which is an endemic pathogen in North America and can induce a rare, life-threatening neurological disease in children. LACV was first isolated in the early 1960s, from a summer "rural encephalitis" case in La Crosse, Wisconsin, USA. Since then, LACV encephalitis cases have been found in more than twenty states, with most cases in the Mississippi and Ohio River basins. The life cycle of LACV is maintained between the vector, the eastern tree-hole mosquito Aedes triseriatus, and vertebrate hosts including eastern gray squirrels (Sciurus carolinensis) and chipmunks (Tamiasstriatus grinseus). […] Most LACV infections in humans are asymptomatic or induce mild clinical symptoms of fever, headache, lethargy and vomiting. However, in some cases LACV can cause severe neuroinvasive disease, including encephalitis, meningitis, and meningoencephalitis, requiring hospitalization. To date, there is neither a licensed vaccine nor a Food and Drug Administration (FDA) approved antiviral therapy available to prevent or treat LACV encephalitis. The primary treatment for viral encephalitis is palliative care due to the lack of therapeutics. In the current study, we conducted a screen of 4,096 FDA approved and bioactive small molecules against LACV, by screening for rescue of LACV-induced cell death in SH-SY5Y cells.
# LACV-induced cytopathicity assay
# SEQUENCE No. (1,2, 3, etc.); […] (e.g., Cells, Incubation, Reagent, etc.); VALUE and DESCRIPTION.
# 1. Reagent; 2 uL; Cell solution.
# 3. Compounds; 23nL; Compound library
# 4. Reagent; 12 uL; LACV virus
# 6. Reagent; 24 uL; ATPLite (PerkinElmer)
# 7. Time; 5 min; Room temperature
# 8. Detection; Luminescence; View
# NOTES (numbers refer to sequence above)
# 1. Seed 6000 SH-SY5Y cells (ATCC CRL-2266) in 2 microL/well media (DMEM/F12 10% FBS, 1x L-Glutamine, 1x Pyruvate, 1x NEAA, 1x Pen/Strep) in 384-well assay plates (tissue culture treated, white, solid bottom).
# 2. Incubate at 37 degrees C with 5% CO2 for 24 hr.
# 3. Dispense 23 nL/well compounds in DMSO via pin transfer.
# 4. Dispense 12 microL/well of LACV (LACV/human/1978) in media at 0.01 MOI.
# 5. Incubate at for 6 days at 37C 5% CO2
# 6. Dispense 24 microL/well of ATPLite 1step Luminescence assay system (PerkinElmer).
# 7. Incubate for 5 min at room temperature.
# 8. Read luminescence signal (Viewlux plate reader, PerkinElmer). Data was normalized with DMSO control wells containing LACV as 0%, and DMSO control wells without virus as 100%.
row,Structure (SMILES),activity change
1,CN(C/C=C/c1ccccc1)Cc1cccc2ccccc12,5.77%
2,NC(CS)C(=O)O (stereo not given),-5.46%
3,CN1CCN(C(c2ccccc2)c2ccccc2)CC1,10.2%
4,Cc1c(C)n(CCN(C)C)c2ccc(C(=O)OCCN(C)C)cc12,-22.8%
5,COc1cc(-c2ccc(=O)[nH]n2)ccc1OC(F)F,-1.22%
6,O=C(N/N=C/c1ccccc1O)c1ccncc1,-23.1%
7,CC(Cc1cccc(C(F)(F)F)c1)NCCOC(=O)c1ccccc1 (stereo not given),21.8%
8,Oc1ccc(Cl)c2cccnc12,-33.3%
9,CN(C)/N=N/c1nc[nH]c1C(N)=O,-1.28%
10,N[C@@H](Cc1cnc[nH]1)C(=O)O,8.19% [at 9.63 µM]
11,Cc1c(N(C)CS(=O)(=O)O)c(=O)n(-c2ccccc2)n1C,-9.13%
12,COc1cccc(OC)c1C(=O)N[C@@H]1C(=O)N2[C@@H]1SC(C)(C)[C@@H]2C(=O)O,-0.244%
13,Cc1c(C(C)C)c(=O)n(-c2ccccc2)n1C,-6.17%
14,COC(=O)[C@H]1[C@H]2C[C@H]3c4[nH]c5ccccc5c4CCN3C[C@H]2CC[C@@H]1O,41.5% [at 9.63 µM]
15,N[C@H](Cc1c[nH]c2ccccc12)C(=O)O,26.3%
16,CCC(NC(C)C)C(O)c1ccc(O)c(O)c1 (stereo not given),-18.4% [at 9.63 µM]
17,CN1CCN(CCCN2c3ccccc3Sc3ccc(S(=O)(=O)N(C)C)cc32)CC1,-11.4%
18,O=C(O)CCCCC(=O)O,16.6%
19,Oc1ccc(O)cc1,-22.7%
20,CO/N=C1\CN(c2nc3c(cc2F)c(=O)c(C(=O)O)cn3C2CC2)CC1CN (stereo not given),12.1%

row,Structure (SMILES),activity change
1,CC[C@H](C)C(=O)O[C@H]1CCC=C2C=C[C@H](C)[C@H](CC[C@@H]3C[C@@H](O)CC(=O)O3)[C@H]21,-37.6% [at 9.63 µM]
2,CC(Cc1ccccc1)(NC(=O)CN)c1ccccc1 (stereo not given),11.4%
3,CCCCOc1ccc(OCCCN2CCOCC2)cc1,31.6%
4,C[C@@H](CN(C)C)CN1c2ccccc2Sc2ccccc21,-1.16%
5,N[C@@H](CCC(=O)N[C@@H](CS)C(=O)NCC(=O)O)C(=O)O,-5.78% [at 1.78 µM]
6,CCCCS(=O)(=O)N[C@@H](Cc1ccc(OCCCCC2CCNCC2)cc1)C(=O)O,-1.45%
7,O=c1[nH]c(=O)n([C@H]2C[C@H](O)[C@@H](CO)O2)cc1C(F)(F)F,-6.3%
8,Cc1ccc(Nc2c(F)cccc2Cl)c(CC(=O)O)c1,-2.77%
9,O=C(Nc1ccc(Cl)c(Cl)c1)C1CC1,27.4%
10,C[n+]1c2cc(N)ccc2cc2ccc(N)cc21 (tested in a mixture with another compound),-14.4%
11,CCCCCCCCCCCCCCNCCO,19%
12,C[C@]12CC[C@@H]3c4ccc(O)cc4CC[C@H]3[C@@H]1C[C@@H](O)[C@@H]2O,4.53%
13,NC(=O)c1cc[n+](CC2=C(C(=O)[O-])N3C(=O)[C@@H](NC(=O)Cc4cccs4)[C@H]3SC2)cc1,-0.906%
14,Nc1ccc(/C=C/c2ccc(N)cc2S(=O)(=O)O)c(S(=O)(=O)O)c1,5.33% [at 0.0343 µM]
15,C=C1C[C@H]2[C@@H]3C=C(C)C4=CC(=O)CC[C@]4(C)[C@H]3CC[C@]2(C)[C@@]1(OC(C)=O)C(C)=O,42.1%
16,CC/C(=C(/CC)c1ccc(O)cc1)c1ccc(O)cc1,3.02%
17,O=C(CCCN1CCC(O)(c2ccc(Br)cc2)CC1)c1ccc(F)cc1,-21.6%
18,CCCCCCCCCCCCCCCC[N+](C)(C)CCN(Cc1ccc(OC)cc1)c1ncccn1,19%
19,CCOC(=O)OC(C)OC1=C(C(=O)Nc2ccccn2)N(C)S(=O)(=O)c2ccccc21 (stereo not given),-6.44%
20,O=S1(=O)c2cccc3cccc(c23)N1CCCN1CCN(c2ccc(F)cc2)CC1,33.7%
